Drawing on PubChem BioAssay (Tox21), this text covers outcome, Potency and ratio activity, negative = inhibition for 25 compounds.

Experiment [1] is described as follows: qHTS assay to identify aromatase inhibitors - cell viability counter screen (AID 743084;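 note: cells stimulated with testosterone during compound exposure; nearly all actives have a fitted effect of over 55% in size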). (In general: qHTS replaces the single test concentration by a dilution series.)
In experiment [2] the target is Aryl hydrocarbon receptor (Homo sapiens) (UniProt P35869). Nature of the experiment: qHTS assay to identify small molecule that activate the aryl hydrocarbon receptor (AhR) signaling pathway (AID 743085).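 For activation: HG2L7.5c1 human HepG2 liver cells with stably integrated DRE-driven firefly reporter; series mostly up to about 70 µM.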 Note: nearly all actives have a fitted effect of over 15% in size. Note: potency is the fitted concentration of half-maximal effect. The procedure, abridged: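 Stably transfected human liver carcinoma cells (HG2L7.5c1; 20 DRE-firefly luciferase) were incubated 5 h, dosed, and kept 24 h at 37C. Agonism was scored from increased luciferase luminescence.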

The nature of experiment [3]: qHTS assay to identify small molecule that activate the aryl hydrocarbon receptor (AhR) signaling pathway - cell viability counter screen (AID 743086).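 Note: HepG2 liver cells carrying the AhR DRE luciferase reporter; series mostly up to about 70 µM; nearly all actives have a fitted effect of over 45% in size.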 The procedure, abridged: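 HepG2-AhR-luc (HG2L7.5c1) cells, 4000/well, treated 24 h at 37 C with compound; viability measured as CellTiter-Fluor fluorescence after 30 min in the same wells as the luciferase read.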
Experiment [4] has as its target Peroxisome proliferator-activated receptor gamma (Homo sapiens) (UniProt P37231). Put plainly: qHTS assay to identify small molecule agonists of the peroxisome proliferator-activated receptor gamma (PPARg) signaling pathway (AID 743094; active = well fitted activation curve with a large enough effect in the signal ratio in the repeat runs, not every such curve was filed as active; the % refers to the signal ratio). An outline of the steps: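 Compounds dissolved in DMSO were added to PPARg UAS-bla HEK293H cells for 17 h at 37C, and reporter expression was quantified by fluorescence intensity after 1 h with LiveBLAzer B/G FRET substrate.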

The target is the same in experiment [5]. Put plainly: qHTS assay to identify small molecule antagonists of the peroxisome proliferator-activated receptor gamma (PPARg) signaling pathway (AID 743191; calls by dose curve; note: series mostly up to about 63 µM; nearly all actives have a fitted effect of over 30% in size). The procedure, abridged:
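GeneBLAzer PPARg UAS-bla HEK293H cells, 5 h post-plating, exposed to compounds 17 h at 37C. LiveBLAzer B/G FRET substrate added for 1 h at room temperature; beta-lactamase reporter read by fluorescence intensity.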

A short description of experiment [6]: qHTS assay to identify small molecule antagonists of the peroxisome proliferator-activated receptor gamma (PPARg) signaling pathway - cell viability counter screen (AID 743194). Note: nearly all actives have a fitted effect of over 55% in size. The procedure, abridged: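 Cytotoxicity counter screen in PPARg-bla HEK293H cells, same wells as reporter assay. Compounds plus 50 nM rosiglitazone (final) for 17 h at 37 C, then viability read by CellTiter-Glo luminescence.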

A short description of experiment [7]: qHTS assay for small molecule agonists of the antioxidant response element (ARE) signaling pathway (AID 743202; active = well fitted activation curve with a large enough effect in the signal ratio in the repeat runs, not every such curve was filed as active; the % refers to the signal ratio). An outline of the steps: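 Agonist mode reporter screen: HepG2 cells with ARE-controlled beta-lactamase are incubated with test compounds for 16 h at 37 C, and beta-lactamase activity is measured as fluorescence of cleaved B/G FRET substrate.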
A short description of experiment [8]: qHTS assay for small molecule agonists of the antioxidant response element (ARE) signaling pathway - cell viability counter screen (AID 743203; calls by dose curve; note: nearly all actives have a fitted effect of over 55% in size). An outline of the steps: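 Following 16 hrs of compound treatment at 37C, HepG2 cells with an ARE-controlled beta-lactamase gene were lysed with CellTiter-Glo. Luminescence was read after 30 min at room temperature.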

Experiment [9] in a line: qHTS assay for small molecule activators of the heat shock response signaling pathway - cell viability counter screen (AID 743209). Note: nearly all actives have a fitted effect of over 50% in size. The procedure, abridged:
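Readout: CellTiter-Glo luminescence, 30 min at room temperature. System: HSE-bla HeLa cells, 1500/well, plated overnight. Treatment: compounds in DMSO, 5 h at 37 C.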

The nature of experiment [10]: qHTS assay for small molecule activators of the heat shock response signaling pathway (AID 743210; active = well fitted activation curve with a large enough effect in the signal ratio in the repeat runs, with a control signal flat, not every such curve was filed as active; the % refers to the signal ratio;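 note: HeLa cells with beta-lactamase reporter driven by heat shock elements; series mostly up to about 63 µM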). An outline of the steps: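 Quantitative high-throughput format using an engineered HeLa line in which heat shock response elements drive beta-lactamase; after 5 h with compound, cells received a B/G FRET substrate and fluorescence was read.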

Values joined by “and” are separate entries in the source; they are usually repeats but may differ in a detail not shown here. Identical values can stand only once. Records with an inconclusive call do not appear. Values without a mark were called inactive. Active and inactive are the calls of the source. Unless noted, calls come from the whole dose curve; as a rule, active = well fitted curve in the direction sought with a large enough effect in the repeat runs; inconclusive = weak or mixed curves; inactive = no such curve, though single readings can be large; an effect the other way counts as inactive or inconclusive.
% is set by controls: 0 for no effect and ±100 for the full control effect.

Aryl hydrocarbon receptor (Homo sapiens), sequence (P35869 whole entry, looked up): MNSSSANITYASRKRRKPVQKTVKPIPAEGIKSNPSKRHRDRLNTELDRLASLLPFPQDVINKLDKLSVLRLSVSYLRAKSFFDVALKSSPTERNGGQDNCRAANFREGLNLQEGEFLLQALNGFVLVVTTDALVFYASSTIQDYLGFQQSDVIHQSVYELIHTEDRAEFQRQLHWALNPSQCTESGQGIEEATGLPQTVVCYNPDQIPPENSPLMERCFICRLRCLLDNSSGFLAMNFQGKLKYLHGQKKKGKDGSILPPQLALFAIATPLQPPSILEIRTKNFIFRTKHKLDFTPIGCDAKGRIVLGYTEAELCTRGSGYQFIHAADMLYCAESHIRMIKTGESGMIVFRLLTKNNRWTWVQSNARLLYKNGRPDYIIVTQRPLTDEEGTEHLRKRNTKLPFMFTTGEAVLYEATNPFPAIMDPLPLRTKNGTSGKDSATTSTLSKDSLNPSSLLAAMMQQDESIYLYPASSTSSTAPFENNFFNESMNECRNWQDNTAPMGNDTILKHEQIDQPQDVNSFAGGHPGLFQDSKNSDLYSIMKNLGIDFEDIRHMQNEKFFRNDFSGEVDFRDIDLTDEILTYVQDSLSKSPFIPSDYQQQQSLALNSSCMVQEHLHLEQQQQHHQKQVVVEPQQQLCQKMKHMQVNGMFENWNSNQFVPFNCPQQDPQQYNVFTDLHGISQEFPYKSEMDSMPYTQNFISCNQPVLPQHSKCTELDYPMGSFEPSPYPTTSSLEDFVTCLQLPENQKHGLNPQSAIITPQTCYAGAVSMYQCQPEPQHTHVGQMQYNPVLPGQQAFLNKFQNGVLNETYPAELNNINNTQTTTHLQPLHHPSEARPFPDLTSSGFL
Peroxisome proliferator-activated receptor gamma (Homo sapiens), sequence (P37231 whole entry, looked up): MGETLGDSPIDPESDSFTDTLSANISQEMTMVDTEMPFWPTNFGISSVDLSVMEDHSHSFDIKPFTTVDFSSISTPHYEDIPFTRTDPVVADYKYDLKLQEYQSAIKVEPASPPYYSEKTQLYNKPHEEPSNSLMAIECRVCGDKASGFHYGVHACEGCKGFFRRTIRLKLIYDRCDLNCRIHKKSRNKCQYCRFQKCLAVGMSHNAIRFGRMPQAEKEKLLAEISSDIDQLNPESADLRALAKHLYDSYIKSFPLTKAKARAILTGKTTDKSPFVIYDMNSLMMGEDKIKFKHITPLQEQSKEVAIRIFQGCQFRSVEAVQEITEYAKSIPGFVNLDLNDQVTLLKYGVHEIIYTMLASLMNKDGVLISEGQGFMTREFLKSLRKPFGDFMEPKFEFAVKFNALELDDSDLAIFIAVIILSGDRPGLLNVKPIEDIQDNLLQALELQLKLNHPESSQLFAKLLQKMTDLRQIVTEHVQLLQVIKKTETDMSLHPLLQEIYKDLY

As to `O=C(O)c1ccccn1`, the outcome in experiment [1], in experiment [3], in experiment [4], in experiment [6], in experiment [8] and in [9] was inactive. In [10], the compound was called inactive. Further, the Potency result in experiment [2], in [5] and in experiment [7] was “inactive” in each case.

Turning to `COC(=O)c1ccccc1C(=O)OC`, the call in [1], in experiment [3], in experiment [4], in [6], in experiment [8] and in experiment [9] was inactive. Moreover, the compound was called inactive in experiment [10]. Besides, the Potency entry in experiment [2], in experiment [5] and in experiment [7] was “inactive” in each case.

In the case of `CC(C)C#N`, the compound was called inactive in [1], in experiment [3], in experiment [4], in experiment [6], in experiment [8] and in [9]. In addition, the compound was called inactive in [10]. In addition, the Potency result in experiment [2], in experiment [5] and in experiment [7] was “inactive” each time.

Consider `O=[N+]([O-])c1ccc(Oc2ccc(Cl)cc2Cl)cc1`, for which the compound was called inactive in [1], in experiment [3], in experiment [4], in [6], in [8] and in experiment [9]. In addition, in experiment [10], the result was inactive. In addition, the Potency result in [2], in experiment [5] and in [7] was “inactive” in each case.

As to `O=[N+]([O-])c1ccccc1`, the call in experiment [1], in [3], in experiment [4], in experiment [6], in [8] and in [9] was inactive. The Potency entry in experiment [2], in [5] and in experiment [7] was “inactive” in each case.

For `CC(=O)C=C(C)C`, the compound was classed as inactive in experiment [1], in [3], in experiment [4], in experiment [6], in experiment [8] and in experiment [9]. For the same compound, in experiment [10], the outcome was inactive. Also, the Potency result in experiment [2], in experiment [5] and in [7] was “inactive” throughout.

For the compound `Nc1ccc(Oc2ccc(N)cc2)cc1`, the compound was called inactive in [1], in experiment [3], in experiment [4], in [6], in experiment [8] and in experiment [9]. Further, the compound was classed as inactive in experiment [10]. In experiment [2], the Potency is 11 µM (active). The Potency result in experiment [5] and in experiment [7] was “inactive” throughout.

In the case of `Cc1cc(-c2cc(C)c(N)c(C)c2)cc(C)c1N`, the outcome in experiment [1], in [3], in experiment [4], in experiment [6], in [8] and in experiment [9] was inactive. In [10], the compound was called inactive. Besides, the Potency in experiment [2] was 1.54 µM (active) and 756 nM (active). In addition, the Potency entry in experiment [5] and in experiment [7] was “inactive” each time.

In the case of `BrCCBr`, the call in experiment [1], in [3], in experiment [4], in [6], in experiment [8] and in experiment [9] was inactive. The Potency entry in [2], in experiment [5] and in experiment [7] was “inactive” throughout.

`O=S(=O)(c1ccc(O)cc1)c1ccc(O)cc1`: the result in [1], in experiment [3], in experiment [4], in experiment [6], in experiment [8] and in experiment [9] was inactive. In addition, the compound was classed as inactive in experiment [10]. For the same compound, the Potency entry in experiment [2], in experiment [5] and in experiment [7] was “inactive” throughout.

As for `CCC[N+](=O)[O-]`, the compound was classed as inactive in [1], in experiment [3], in [4], in experiment [6], in experiment [8] and in [9]. For the same compound, the outcome in experiment [10] was inactive. The Potency result in experiment [2], in [5] and in experiment [7] was “inactive” in each case.

Take `CCCCCCCCCCCC#N`: the compound was classed as inactive in [1], in experiment [3], in experiment [4], in experiment [6], in experiment [8] and in [9]. For the same compound, the outcome in experiment [10] was inactive. Also, the Potency entry in experiment [2], in [5] and in [7] was “inactive” in each case.

In the case of `C#CCN(C)[C@H](C)Cc1ccccc1`, the compound was called inactive in [1], in experiment [3], in experiment [4], in experiment [6], in experiment [8] and in experiment [9]. The Potency entry in experiment [2], in experiment [5] and in [7] was “inactive” throughout.

Turning to `O=C1CCCN1`, the outcome in experiment [1], in experiment [3], in experiment [4], in experiment [6], in experiment [8] and in [9] was inactive. Besides, the outcome in [10] was inactive. The Potency entry in [2], in experiment [5] and in experiment [7] was “inactive” throughout.

For `NCCc1ccc(O)cc1`, the compound was classed as inactive in experiment [1], in [3], in experiment [4], in experiment [6], in experiment [8] and in experiment [9]. In addition, the Potency entry in experiment [2], in [5] and in [7] was “inactive” in each case.

As for `OC(O)C(Cl)(Cl)Cl`, the result in [1], in experiment [3], in [4], in experiment [6], in [8] and in experiment [9] was inactive. Further, the Potency entry in [2], in experiment [5] and in experiment [7] was “inactive” in each case.

Take `CCOP(=S)(OCC)SCCSCC`: the compound was classed as inactive in [1], in [3], in experiment [4], in experiment [6], in experiment [8] and in [9]. Also, in experiment [10], the compound was classed as inactive. Besides, the Potency result in [2], in [5] and in experiment [7] was “inactive” each time.

With `c1cc2c3c(cccc3c1)CC2`, the outcome in experiment [1], in experiment [3], in experiment [4], in experiment [6], in experiment [8] and in experiment [9] was inactive. Moreover, the compound was called inactive in [10]. Further, the Potency result in [2], in [5] and in experiment [7] was “inactive” each time.

`O=c1n(Cl)c(=O)n(Cl)c(=O)n1Cl`: the result in experiment [1], in experiment [3], in experiment [4], in experiment [6], in experiment [8] and in experiment [9] was inactive. For the same compound, the compound was classed as inactive in experiment [10]. Besides, the Potency result in experiment [2], in [5] and in [7] was “inactive” throughout.

Regarding `C=C(C)CCl`, the call in experiment [1], in experiment [3], in experiment [4], in experiment [6], in [8] and in experiment [9] was inactive. Also, in experiment [10], the outcome was inactive. Moreover, the Potency result in [2] and in experiment [7] was “inactive” each time. The ratio activity, negative = inhibition in experiment [5] was -4.46% [at 5.95 µM].

Take `CC1OC(C)OC(C)O1` (stereo not drawn): the compound was classed as inactive in experiment [1], in experiment [3], in experiment [4], in experiment [6], in [8] and in experiment [9]. In addition, the compound was classed as inactive in [10]. Further, the Potency result in [2], in [5] and in experiment [7] was “inactive” in each case.

For `CC(C)NC(=O)N1CC(=O)N(c2cc(Cl)cc(Cl)c2)C1=O`, the compound was classed as inactive in experiment [1], in experiment [3], in experiment [4], in experiment [6], in [8] and in experiment [9]. In experiment [2], the Potency is 4.86 µM (active) and 15.4 µM (active). Moreover, the Potency entry in experiment [5] and in experiment [7] was “inactive” each time.

As to `ClCc1cccnc1`, the compound was classed as inactive in experiment [1], in [3], in experiment [4], in [6], in experiment [8] and in [9]. Further, the compound was classed as inactive in experiment [10]. The Potency entry in experiment [2], in experiment [5] and in experiment [7] was “inactive” throughout.

On to `ClCCBr`, for which the call in [1], in experiment [3], in experiment [4], in experiment [6], in experiment [8] and in [9] was inactive. For the same compound, the Potency entry in [2], in experiment [5] and in [7] was “inactive” each time.

Regarding `CCCN(CCC)c1c([N+](=O)[O-])cc(C(F)(F)F)cc1[N+](=O)[O-]`, the call in [1], in experiment [3], in experiment [4], in [6], in experiment [8] and in [9] was inactive. Moreover, the outcome in experiment [10] was inactive. Further, the Potency entry in experiment [2], in experiment [5] and in experiment [7] was “inactive” throughout.
